Over roughly 68,000 sequences, “fluorescence intensity (a.u.)” has its median near 9,100; the highest 2% begin near 16,000. Only a selection was taken, and the highest values are over-represented in it overall.

For this test, the target named is OsWRKY34 (Oryza sativa, UniProt Q0JBA9 1-250). Put plainly: protein-binding microarray (RPBM); PBS, 2% BSA, 51.3 ng/ul salmon testes DNA, 50 uM zinc acetate, 200 nM TF, 25 C, 1 h; high values mean tight binding. The note with it: protein: recombinant; tags: N-terminal polyhistidine and DsRed monomer fusion (pET32a); label: CyDye5-dUTP incorporated in the synthesized complementary strand; 3' TTTTT single-stranded linker to array surface; dsDNA, one strand shown. In a few lines: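 For the binding signal, per-feature fluorescence intensity was read in arbitrary units on an Axon 4000B scanner. Before scanning, a 2% BSA-blocked custom Agilent array made double-stranded with Cy5-dUTP was washed after 1 h at 25 °C with 200 nM protein and 50 µM zinc acetate. The proteins were Ni–NTA-purified transcription factors with N-terminal polyhistidine and DsRed fusions, expressed in E. coli BL21-CodonPlus.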
Chain of OsWRKY34 (Q0JBA9 entry or part of it): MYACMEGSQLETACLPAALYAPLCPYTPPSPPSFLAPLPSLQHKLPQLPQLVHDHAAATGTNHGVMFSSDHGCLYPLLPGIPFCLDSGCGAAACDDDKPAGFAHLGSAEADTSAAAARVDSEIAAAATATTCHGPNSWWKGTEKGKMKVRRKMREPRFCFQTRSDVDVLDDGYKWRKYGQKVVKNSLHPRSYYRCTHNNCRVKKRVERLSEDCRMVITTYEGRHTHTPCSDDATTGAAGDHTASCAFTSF
Consider “TACGCTGTGATCCCCGTCTTCAATTTCTCGTTCGCTCTCACGGAGTCACCTAGTGCAG”, for which the binding signal is 12800 fluorescence intensity (a.u.). As for “GTATTGCAATTTTTTTTTGTTTGTGTTGTATCTGTTCTCTCGGAGTCACCTAGTGCAG”, the figure is 8110 fluorescence intensity (a.u.); as for “TAGTTTTCTCAGGTGTTTGGGAATTGGTTGGTGAAGATGACGGAGTCACCTAGTGCAG”, 9450 fluorescence intensity (a.u.); as for “CAAAGTTGTGTGTTGTGAAGTGTGAAGGAGAGCTCTATTTCGGAGTCACCTAGTGCAG”, 8610 fluorescence intensity (a.u.). In the case of “CTTCGGTGTACTTTTTTCTTTTCTAGTTCCTGGTTCTAATCGGAGTCACCTAGTGCAG” it was 18000 fluorescence intensity (a.u.); in that of “ATACCCGTCTTTTCCTTCCCTTTCATCAATTGCCTCTTGTCGGAGTCACCTAGTGCAG”, 11500 fluorescence intensity (a.u.); in that of “GATTGAGGGGAATGTTCCATGTTTTGTTGAACTCTTTTCCCGGAGTCACCTAGTGCAG”, 9320 fluorescence intensity (a.u.). As for “CTAATTAGTACTGCAATTTTGGGTCCTTGGGTTGTTAGAACGGAGTCACCTAGTGCAG”, the figure is 16900 fluorescence intensity (a.u.). Consider “CATATTATAAATCATTTGACTTTTTTCATATTCAAAATTTCGGAGTCACCTAGTGCAG”, for which the binding signal is 9090 fluorescence intensity (a.u.). In the case of “TCTCTCGTTTTCCACACACACGTTTTTTAAACTGCTAAACCGGAGTCACCTAGTGCAG” it was 10200 fluorescence intensity (a.u.). As for “TTTCTTTTGCATTTTCCCTGTTCCATATCGTTTTTTTCTCCGGAGTCACCTAGTGCAG”, the figure is 8560 fluorescence intensity (a.u.); as for “GGTTATGGTTCAATTCTAATGTTCCTTTGGTGTCACATTTCGGAGTCACCTAGTGCAG”, 8200 fluorescence intensity (a.u.); as for “GTATGTGGGTGGTGGTATTTTTTTTATCCTGGTTACGACCCGGAGTCACCTAGTGCAG”, 19700 fluorescence intensity (a.u.). As for “ACTCACTGTTGCCTGTTGGTTTGTTGTCAGTAGCGCTAGGCGGAGTCACCTAGTGCAG”, the figure is 8370 fluorescence intensity (a.u.). As for “ATATATATATATATATATATATATATATATATGCAGCATGCGGAGTCACCTAGTGCAG”, the binding signal was 13100 fluorescence intensity (a.u.). Turning to “GAGGGCGGAGGAGGTGGTGAGGGAGGAGGTGCGGAGGCTGCGGAGTCACCTAGTGCAG”, the binding signal is 8320 fluorescence intensity (a.u.). Consider “TATTTTTGACCAGAGGGAGGGTTTTTTTTTTTTTGAGAGACGGAGTCACCTAGTGCAG”, for which the binding signal was 10300 fluorescence intensity (a.u.).

Take “CTGAACATGTTGTTCAGTTGGCCTCGTTTTCTCACCTTTGCGGAGTCACCTAGTGCAG”: the binding signal was 9320 fluorescence intensity (a.u.).

As for “ACTCCCTCCATTTTTTTAATTGACGACGCCATTGACTTTTCGGAGTCACCTAGTGCAG”, the binding signal was 9350 fluorescence intensity (a.u.).

Turning to “GCTTCTGCTTCTTCTTGTTCTTGTTGCTGTTGGTAATACTCGGAGTCACCTAGTGCAG”, the binding signal was 11000 fluorescence intensity (a.u.). As for “CGCTGTTCAGACGTTGACTCTCGTTGTTTTTATAGTTTTTCGGAGTCACCTAGTGCAG”, the figure is 14600 fluorescence intensity (a.u.); as for “TGCACTGGGCTCCCATCTGAATGTCCTTATGCCAACCTCCCGGAGTCACCTAGTGCAG”, 8520 fluorescence intensity (a.u.). For “TCGAACTATGTTTCTGGAGTTGTTTGTGTTAAAGTCCCAACGGAGTCACCTAGTGCAG”, the binding signal was 8860 fluorescence intensity (a.u.). As for “TCGTTCTTGGCTGGGTTTGGTTTGGTTTGGTTTGGTCTCGCGGAGTCACCTAGTGCAG”, the figure is 45500 fluorescence intensity (a.u.). Take “CCCGGCCCATCTCTCTGGCTCGCACTCCGCCTCCGCCACCCGGAGTCACCTAGTGCAG”: the binding signal is 10500 fluorescence intensity (a.u.). As for “GGCCTCACTATCGTCGACTCCTCCACTCCGGGGACTGCCGCGGAGTCACCTAGTGCAG”, the figure is 10000 fluorescence intensity (a.u.); as for “TTTTTTCTGTTTGTCCTCCATATATGTCAGCTCTAAAAATCGGAGTCACCTAGTGCAG”, 9300 fluorescence intensity (a.u.); as for “TTTTCTCATATGTTTGACCATTCGTCTTATTCAAAAAATTCGGAGTCACCTAGTGCAG”, 9000 fluorescence intensity (a.u.).

On to “ATTTATTAGTTTGATCCCTCTTTTATCACCATGTATTGCCCGGAGTCACCTAGTGCAG”, for which the binding signal was 8570 fluorescence intensity (a.u.). As for “CTCGTTTACCTTACTCTCGCTTAGTTCGTTGAGGCATTTCCGGAGTCACCTAGTGCAG”, the figure is 14900 fluorescence intensity (a.u.); as for “CCCTAAATATTTGACGCCGTTGACTTTTTTAAATATGTTTCGGAGTCACCTAGTGCAG”, 27300 fluorescence intensity (a.u.). As for “TTTTTTCTCACATGTTTGACCATTCGTCTTATTCAAAAAACGGAGTCACCTAGTGCAG”, the figure is 8550 fluorescence intensity (a.u.).

In the case of “TATATATATATATATATATATATATATATATAAGGTTTGACGGAGTCACCTAGTGCAG”, the binding signal is 17300 fluorescence intensity (a.u.). In the case of “CCCACCTCGCCTTTCGATTGCGCGATCACCCACCTTTATACGGAGTCACCTAGTGCAG” it was 10000 fluorescence intensity (a.u.); in that of “CGCCGCCGCATCTCCTCCTTCCTCTCTTGGCAACTGTCGGCGGAGTCACCTAGTGCAG”, 8300 fluorescence intensity (a.u.); in that of “TGTTCGCGTCCATCGTTGACTTTTTCAACGCCATGCACGCCGGAGTCACCTAGTGCAG”, 30900 fluorescence intensity (a.u.). Consider “ACCTGTTTCGTTCGTCCACGCCAGCGCCAACCGGACATGACGGAGTCACCTAGTGCAG”, for which the binding signal is 9460 fluorescence intensity (a.u.).

Consider “ATATATATATATATATATATATATATATATATGCGCAGAGCGGAGTCACCTAGTGCAG”, for which the binding signal is 9140 fluorescence intensity (a.u.). As for “GCGGGATCGCGCGGGCGGCGGCGGCGGCGGGGAGGGGATGCGGAGTCACCTAGTGCAG”, the figure is 16900 fluorescence intensity (a.u.).

As to “ATATATATATATATATATATATATATATAGAGCGCGCACTCGGAGTCACCTAGTGCAG”, the binding signal is 21200 fluorescence intensity (a.u.). In the case of “GGGCGAGGAGCAGCGGCGGGCGGGCGGATGAGGGGCGGCGCGGAGTCACCTAGTGCAG” it was 11400 fluorescence intensity (a.u.); in that of “TAGCTTTGGAGGAGGAGGAGGAGGAGGGGCGCGAGCCATGCGGAGTCACCTAGTGCAG”, 10800 fluorescence intensity (a.u.). Consider “ATATATATATATATATATATATAGAGAGAGAGAGAGAGACCGGAGTCACCTAGTGCAG”, for which the binding signal is 8980 fluorescence intensity (a.u.). In the case of “CGATCGGAGGAGGAGGCGGCGGGGAGGGAGGAGGAGGATGCGGAGTCACCTAGTGCAG” it was 10800 fluorescence intensity (a.u.).

(Values after article PMC7819943, “Rice protein-binding microarrays: a tool to detect cis-acting elements near promoter regions in rice”.)
